High-throughput results: PubChem BioAssay, National Center for Advancing Translational Sciences (NCATS)
Only some compounds are listed: those with a hit (about 2.1% of all), similar ones and a draw of the others.
aSyn yeast inh = qHTS of alpha-syn Inhibitors; Yeast expressing alpha-synuclein, growth rescue, BacTiter-Glo, 24 h; Potency, µM (series often up to 46.1 µM), without a hit: top-dose growth rescue (activation), hits mostly activators; 0.14% of 370,000 active; AID 652106, 2013; also: % of control where 0% means no effect; nearly all actives have a fitted effect of over 65% in size
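Galactose-induced alpha-syn yeast (OD600=0.02, raffinose-pregrown) + pinned cpd, 24 hr, 30 deg C; growth by BacTiter-Glo luminescence. Growth restoration scores as activation.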
Abeta yeast res = qHTS for compounds that reverse cellular toxicity of Amyloid beta (A-beta) peptide in yeast: Primary Screen; yeast expressing A-beta42, growth rescue, OD600, 48 h; response scale: 0% DMSO, 100% iron-clioquinol control; Potency, µM (titrated, usually from 46.1 µM), hits mostly activators; 0.063% of 410,000 active; also: nearly all actives have a fitted effect of over 55% in size
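Growth rescue measured by 600 nm absorbance after 48 h yeast culture at 30 C with compound. Values normalized between DMSO and an equimolar ferric chloride plus clioquinol control.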
FUS suppressor = qHTS for Suppressors of FUS Proteinopathy: Primary screen using FUS-linked yeast assay; 0.24% of 390,000 active; S. cerevisiae FUS-expressing, growth rescue, OD600, 24 h; Potency, µM (titrated, usually from 76.6 µM), usual class: activators;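 also: plate controls were DMSO vehicle for no effect and reference control for full effect; nearly all actives have a fitted effect of over 55% in size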
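Restored growth of FUS-toxic S. cerevisiae, read as 600 nm absorbance after 24 h at 30C in galactose medium (starting OD 0.005). Controls CP55940 and DMSO.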
TDP43 rescue = qHTS of TDP-43 Inhibitors; TDP-43 expressing yeast growth rescue, BacTiter-Glo, 24 h; Potency, µM (top dose mostly 46.1 µM), for inactives: at the highest dose growth rescue (activation), most hits filed as activators; 1.8% of 410,000 active; AID 652104, 2013; also: % of control where 0% means no effect; nearly all actives have a fitted effect of over 50% in size
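Yeast expressing TDP-43 (pregrown in raffinose, seeded at OD600=0.02 in galactose medium) exposed to compounds 24 hr at 30 deg C. Growth read by BacTiter-Glo luminescence; rescue of toxicity appears as increased signal.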
An asterisk follows results filed as active; [ ] = remark or other dose. Calls follow the shape of the dose curve; as a rule, active = well fitted curve in the direction sought with a large enough effect; inconclusive = small, poorly fitted or top-dose-only effect, or another doubt; inactive = no such curve, though single readings can be large; an effect the other way counts as inactive or inconclusive. Potency is read from the fitted curve at half-maximal effect.

`COc1cccc(N2CCN(C(=O)CCSCc3ccccc3F)CC2)c1` gave aSyn yeast inh 2%, Abeta yeast res inactive, FUS suppressor inactive and TDP43 rescue 16µM*.
Screening CCCCCCCC/C=C\CCCCCCCC(=O)NCCc1ccc(O)c(O)c1 returned aSyn yeast inh inconclusive, Abeta yeast res inactive, FUS suppressor inconclusive and TDP43 rescue 22µM*.
COC(=O)c1cc2oc3ccccc3c2n1Cc1ccc(C)cc1 was read as Abeta yeast res inactive, FUS suppressor inactive and TDP43 rescue 8%.
Screening O=C(NCc1ccc2c(c1)OCO2)c1cc([N+](=O)[O-])ccc1N1CCCCC1 returned aSyn yeast inh 9%, Abeta yeast res inactive and TDP43 rescue 20µM*.
Screening C#CCN1CC(N(C)CCOC(=O)CC2C=CCC2)CS1(=O)=O (configuration not stated) returned FUS suppressor inactive.
`COc1ccc(N2C(=O)N3[C@H](c4ccc(Br)cc4)[C@@H]4C(=O)N(C(C)(C)C)C(=O)[C@@H]4[C@]3(Cc3ccccc3)C2=O)cc1` gave aSyn yeast inh -5%, Abeta yeast res inactive, FUS suppressor 13µM* and TDP43 rescue 2%.
For COC(=O)N1C(=O)[C@](Cc2ccccc2)(c2ccccc2)N1C(=O)OC the results were aSyn yeast inh 4%, Abeta yeast res inactive, FUS suppressor inactive and TDP43 rescue 18µM*.
COc1ccc(OC)c(CCNC(=O)c2c(C)nn(-c3ccc(F)cc3)c2-n2cccc2)c1 was read as aSyn yeast inh -13%, Abeta yeast res inactive, FUS suppressor inconclusive and TDP43 rescue 15%.
Screening Cc1c(C=O)c2ccccn2c1C(=O)c1ccccc1 returned aSyn yeast inh 18µM*, Abeta yeast res inactive, FUS suppressor inactive and TDP43 rescue inconclusive.
`COc1ccc(-c2nc(Cn3c(SCc4ccc(F)cc4)nc4cccnc43)c(C)o2)cc1` gave Abeta yeast res inactive, FUS suppressor inactive and TDP43 rescue 25%.
For COc1ccc(NC(=O)CN(C)C(=O)c2ccc(N3CCCCC3)c([N+](=O)[O-])c2)cc1 the results were aSyn yeast inh 11%, Abeta yeast res inactive, FUS suppressor inactive and TDP43 rescue inconclusive.
CN(C)c1ccc(/C=C2/CCc3ccccc32)cc1 was read as aSyn yeast inh 0%.
O=C(NC(=S)NNC(=O)c1cnccn1)c1ccc(Cl)cc1 was read as aSyn yeast inh 5µM*, Abeta yeast res inactive, FUS suppressor inactive and TDP43 rescue 3.2µM*.
For Cc1ccc(NC(=O)COc2ccc(Cl)cc2Cl)cc1S(=O)(=O)N1CCOCC1 the results were aSyn yeast inh 8%, Abeta yeast res inactive, FUS suppressor inactive and TDP43 rescue 14µM*.
`COc1cc2nc(N3CCOCC3)nc(NC3CCN(C)CC3)c2cc1OC` gave aSyn yeast inh 1%.
For Cc1ccccc1N=Cc1ccc[nH]1 the results were aSyn yeast inh 0%, Abeta yeast res inactive, FUS suppressor inactive and TDP43 rescue inconclusive.
For Cc1ccc(C(=O)N(Cc2nc(-c3ccc(C)cc3)no2)C(C)C)cc1 the results were aSyn yeast inh 1%, Abeta yeast res inactive, FUS suppressor inactive and TDP43 rescue 13%.
For Cc1cc(NS(=O)(=O)c2ccc(NC(=O)Cc3ccccc3)cc2)no1 the results were FUS suppressor inactive.
Screening CCCCNC(=O)CCCn1c(=O)c2ccccc2n(Cc2cccc(Cl)c2)c1=O returned Abeta yeast res inactive, FUS suppressor inactive and TDP43 rescue 25%.
CC(C)Nc1nc(NC(C)C)nc(SCCOC(=O)Nc2ccc(Cl)cc2Cl)n1 was read as aSyn yeast inh -6%, Abeta yeast res inactive and TDP43 rescue 16µM*.
`C[C@H]1CN([C@@H](C)CO)S(=O)(=O)c2ccc(Br)cc2O[C@H]1CN(C)S(=O)(=O)c1ccccc1F` gave aSyn yeast inh 1%, Abeta yeast res inactive, FUS suppressor inactive and TDP43 rescue 11%.
For CC(O)(c1ccccc1)[N+]1(CC(=O)c2ccccc2)C=CC=C1 (configuration not stated) the results were aSyn yeast inh 4%.
`S=c1nn[nH]n1C12CC3CC(CC(C3)C1)C2` gave aSyn yeast inh -18%, Abeta yeast res inactive, FUS suppressor inactive and TDP43 rescue 7.9µM*.
